Bioassay records from PubChem.
HP1b chromo inh: inhibitors of HP1-beta chromodomain binding to methylated histone tails; P83916; AlphaScreen HP1-beta / biotin-H3K9me3 peptide binding; Potency, µM (series often up to 114 µM), without a hit: at the top dose activity change, negative = inhibition, most hits filed as inhibitors; 0.56% of 390,000 active; AID 540317; further: nearly all actives have a fitted effect of over 70% in size
Target sequence (P83916 whole entry, looked up): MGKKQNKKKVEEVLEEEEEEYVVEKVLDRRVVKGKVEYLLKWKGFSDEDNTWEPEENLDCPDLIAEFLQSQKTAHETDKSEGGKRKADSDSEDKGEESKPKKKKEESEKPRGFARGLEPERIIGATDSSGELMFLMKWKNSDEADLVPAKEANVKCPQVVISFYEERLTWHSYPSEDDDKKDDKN
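Compound inhibition of the preformed complex between 50 nM HP1-beta and 50 nM biotinylated H3K9me3 peptide was read by AlphaScreen. Buffer was PBS pH 7.4 with 0.01% Tween-20. Incubations ran 30 min at room temperature, with 10 ug/mL donor/acceptor beads.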
G9a block: blocks human histone lysine methyltransferase G9a; Q96KQ7; AID 504332; 8.8% of 350,000 active; G9a H3K9 monomethylation, AlphaScreen, 2 h; Potency, µM (highest dose often 102 µM), without a hit: at the highest dose activity, negative = inhibition, hits mostly inhibitors; further: on the % scale 0 is the no-effect control and ±100 the full control effect; nearly all actives have a fitted effect of over 75% in size
Target sequence (Q96KQ7 913-1193 limits assumed): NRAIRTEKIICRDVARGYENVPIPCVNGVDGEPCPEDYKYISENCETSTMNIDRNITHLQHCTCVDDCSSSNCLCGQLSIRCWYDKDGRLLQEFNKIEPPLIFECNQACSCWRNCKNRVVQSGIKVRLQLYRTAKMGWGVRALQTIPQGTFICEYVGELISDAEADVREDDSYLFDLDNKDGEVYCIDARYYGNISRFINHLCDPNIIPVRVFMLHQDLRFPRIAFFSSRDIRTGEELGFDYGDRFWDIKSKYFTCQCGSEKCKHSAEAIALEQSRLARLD
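G9a (20 nM) preincubated 15 min RT with compounds, then 500 nM biotinylated H3K9 peptide and 20 uM SAM added; 2 h RT reaction. Monomethyl-H3K9 product detected by AlphaScreen with anti-H3K9me1 antibody, streptavidin donor and anti-rabbit IgG acceptor beads.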
L3MBTL1 block: L3MBTL1 (human) inhibition. Q9Y468. AlphaScreen L3MBTL1–H3K9me1 peptide binding. Potency, µM (top dose mostly 57.1 µM), for inactives: top-dose activity, negative = inhibition, hits mostly inhibitors. 0.66% of 230,000 active. AID 485360; further: on the % scale 0 is the no-effect control and ±100 the full control effect; nearly all actives have a fitted effect of over 60% in size
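First, the protein-peptide complex forms for 30 min at room temperature (L3MBTL1 50 nM, biotinylated H3K9me1 peptide 75 nM). Next, compounds are pin-transferred and incubated 30 min. Finally, AlphaScreen beads are added and read after 30 min.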
JMJD2A Tudor inh: blocks the human JMJD2A Tudor domain; 4.4% of 390,000 active; Potency, µM (titrated, usually from 114 µM), inactives show at the top dose activity change, negative = inhibition, most hits filed as inhibitors; AlphaScreen JMJD2A-Tudor / H3K4me3 peptide binding; further: on the % scale 0 is the no-effect control and ±100 the full control effect; nearly all actives have a fitted effect of over 50% in size
GLS inh: glutaminase GLS (human) inhibition; GLS enzymatic activity, qHTS titration; O94925; 0.21% of 410,000 active; AID 624170; Potency, µM (titrated, usually from 45.5 µM), without a hit: at the top dose activity change, negative = inhibition, most hits filed as inhibitors; further: on the % scale 0 is the no-effect control and ±100 the full control effect
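Two-point fluorescence kinetic (t0, 30 min RT) for hKGA; glutamate detected via glutamate oxidase–HRP–Amplex Red. Substrate: 1 mM L-glutamine solution; buffer 45 mM KH2PO4, pH 8.2.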
BAZ2B block: BAZ2B (human) inhibition | AID 504333 | 4.4% of 360,000 active | Potency, µM (doses to about 114 µM), inactives show at the highest dose activity change, negative = inhibition, hits mostly inhibitors | Q9UIF8 | AlphaScreen BAZ2B-H3K14Ac peptide displacement; further: on the % scale 0 is the no-effect control and ±100 the full control effect; nearly all actives have a fitted effect of over 60% in size
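Protein-peptide AlphaScreen: BAZ2B 50 nM, b-H3K14Ac 50 nM, 1x PBS pH 7.4 + 0.01% Tween-20. Preincubation 30 min RT; cpd 30 min RT (top 110 uM); beads 20 min RT, light-protected.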
Active calls of the source: *; ? = inconclusive; . = no result shown; [ ] = remark or other dose. The list is not random: actives were taken first. Their share in the collection is about 10%. The call rests on the fitted dose curve; in most records, active means well fitted curve in the direction sought with a large enough effect; inconclusive means small, poorly fitted or top-dose-only effect, or another doubt; inactive means no such curve, though single readings can be large; an effect the other way counts as inactive or inconclusive. Potency means the concentration at half of the fitted maximal effect.

SMILES	HP1b chromo inh	G9a block	L3MBTL1 block	JMJD2A Tudor inh	GLS inh	BAZ2B block
CCN(CC)C(=O)c1sc(NC(=O)c2cc(-c3ccc(C)s3)nc3ccccc23)c(C(=O)OC)c1C	-11.1%	39.8µM*	1.2%	3.5%	-4.3%	1.1%
O=[N+]([O-])c1cc(-c2n(-c3ccccn3)c3ccccc3[n+]2-c2ccccn2)ccc1Cl	-6.6%	50.1µM*	-11.6%	-33.6%	-8.2%	44.7µM*
COc1ccc(N=C2SCC(=O)N2C)cc1	.	.	.	.	7.4%	.
Cc1sc(NC(=O)CCCC(=O)O)c(C(N)=O)c1-c1ccccc1	-33.1%	25.1µM*	.	-22.9%	3.0%	0.0%
Cc1cc(C)c(C)c(OCCNCc2ccccc2)c1	-7.6%	11.2µM*	-1.4%	3.55µM*	-2.2%	20µM*
COc1ccc(CN2CCCCCC2)cc1	23.9%	.	9.4%	1µM*	39.0%	-0.9%
CN1C(=O)C(c2nnc(Nc3cccc4ccccc34)s2)C2CC1(C)Oc1ccccc12 (stereo not given)	-18.3%	44.7µM*	-4.3%	?	16.9%	-13.3%
C[C@H](NC(=O)/C(C#N)=C/c1ccc(O)c(O)c1)c1ccccc1	.	7.94µM*	.	.	.	.
Cc1ccc(C2/C(=C(/O)c3cnn(-c4ccccc4)c3C)C(=O)C(=O)N2CCCN2CCOCC2)o1 (stereo not given)	.	9.7%[12.7 µM]	.	.	.	79.4µM*
Cc1ccc(C(C)C)c(OCCn2ccnc2C)c1	?	10µM*	-2.6%	1.26µM*	-2.8%	50.1µM*
CCCCc1ccc(-n2nc3cc(Cl)c(NC(=O)c4ccc(OC)cc4)cc3n2)cc1	26.6%	-3.5%[59 µM]	.	9.3%	3.0%	-11.5%
CNC(=O)c1nnsc1S(=O)(=O)c1ccc(Cl)cc1	-14.7%	14.1µM*	?	1.4%	4.2%	-14.6%
COc1cc2ccccc2cc1C(=O)N1CCN(c2nc3ccc(F)cc3s2)CC1	-1.7%	-7.0%[59 µM]	.	-33.1%	-8.6%	-28.9%
COc1ccc(CCNc2oc(/C=C/c3ccc(OC)c(OC)c3)nc2C#N)cc1	37.0%	2.8%[59 µM]	.	-7.9%	-8.8%	-33.2%
CC(C)C1C(=O)NC(=S)N1S(=O)(=O)c1ccc(C(C)(C)C)cc1 (stereo not given)	-9.7%	3.16µM*	.	-12.2%	4.3%	-7.2%
Cc1ccc(NC(=S)N(CCN2CCCCC2)Cc2ccco2)cc1Cl	-13.8%	50.1µM*	.	-31.2%	3.8%	-31.8%
O=C(CN1C(=O)c2cccnc2Oc2ccc(Cl)cc21)NCCCN1CCCCC1	23.5%	-1.5%[59 µM]	.	-8.9%	0.3%	-2.2%
O=[N+]([O-])c1cc([N+](=O)[O-])c(Oc2cncc(Cl)c2)cc1NC1CCCCCCC1	?	?	2.0%	?	7.8%	?
Cc1ccc(NC(=O)Cn2c(=O)n(CCC(=O)N3CCc4ccccc4C3)c(=O)c3ccccc32)c(C)c1	70.4%	-2.8%[59 µM]	.	-17.1%	-2.6%	8.4%
CCN(CC)Cc1cc(O)c(CN(CC)CC)cc1O	1.41µM*	1.26µM*	3.16µM*	0.794µM*	15.8µM*	17.8µM*
CCCCN(c1ccccc1)S(=O)(=O)c1cc2c3c(c1)C(C)C(=O)N3CCC2 (stereo not given)	27.2%	5.1%[59 µM]	.	-12.3%	0.1%	-2.1%
O=[S+]([O-])(c1ccc2ncsc2c1)N1CCN([S+](=O)([O-])c2c(F)cccc2F)CC1	.	.	.	-12.3%	.	.
CC1(C)C(=O)N(CC(=O)Nc2ccc(OC(F)(F)F)cc2)c2ccccc21	25.6%[57 µM]	14.7%[59 µM]	.	-11.0%	-7.3%	5.6%
N#Cc1nc(-c2ccco2)oc1N1CCc2ccccc2C1	?	?	.	?	14.2%	25.1µM*
COc1cccc(NC(=O)CSc2nnc(-c3cccs3)n2C)c1	16.7%	-9.4%	2.5%	-9.8%	6.3%	-6.4%
SMILES	HP1b chromo inh	G9a block	L3MBTL1 block	JMJD2A Tudor inh	GLS inh	BAZ2B block
CCN(CC)C(=O)c1sc(N)c(C#N)c1C	-4.1%	?	-0.2%	-5.0%	30.2%	16.2%
Cc1ccc(C=C2SC(=S)N(CCCC(=O)Nc3cccc(C(=O)O)c3)C2=O)cc1	.	.	.	.	14.8%	.
S=c1[nH]ccn1CCc1ccccc1	-28.0%	10µM*	.	?	-0.3%	27.1%
CCS(=O)(=O)c1ccc(N=Nc2ccc(O)c3ncccc23)c(OC)c1	50.1µM*	7.08µM*	.	20µM*	-8.4%	5.62µM*
CCCCS(=O)(=O)N[C@@H](Cc1ccc(OCCCCC2CCNCC2)cc1)C(=O)O	.	.	.	.	1.6%	.
Cc1ccc(CNC(=O)CCC(=O)N2CC3CCCN3c3ccccc32)cc1 (stereo not given)	6.2%	-28.7%[59 µM]	.	?	6.9%	?
O=C(C1CCN(S(=O)(=O)Cc2ccccc2)CC1)N1CCN(c2cccc(Cl)c2)CC1	31.2%	-35.7%[59 µM]	.	-8.6%	-2.3%	-2.8%
O=C(CSc1nnc(SCc2ccccc2Cl)s1)N/N=C/c1c[nH]c2ccccc12	28.0%	14.9%	-12.7%	-32.1%	-0.3%	12.5%
Oc1c(N=NC(=S)Nc2ccccc2F)c2ccccc2n1Cc1ccc(F)cc1	?	?	.	?	1.1%	?
CCOC(=O)c1sc2ccccc2c1S(=O)(=O)Nc1ccc(OC)c(Cl)c1	29.3%	?	.	-23.3%	3.6%	-31.9%
CCN(Cc1ccccc1)S(=O)(=O)c1ccc(C(=O)N(CCCN(C)C)c2nc3c(C)c(C)ccc3s2)cc1	-10.8%	35.5µM*	-10.3%	?	5.9%	10µM*
